The structures appear in SMILES notation.

This assay in a line: small-molecule microarray binders of probe aDKK1, primary screen, biochemical, biotinylated probe, 635/667 nm fluorescence (AID 1099).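 Further: score merges 667nm spot fluorescence with signal to noise across triplicate slides; reference of the scale not given here.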 To be noted: higher = more signal.
For `O=C1CCCC(C2=CCCCC2=O)C1` (stereo unspecified), the composite z-score was -0.356.
The result for `Cn1c(=O)n2n(c1=O)[C@H]1[C@H](O)[C@@H]3O[C@@H]3C(=NOCc3ccccc3)[C@H]1CC2` reads -0.263.
Next, `CO[C@H](C1CCCCC1)[C@H](C)C=CCC(=O)OCCCc1ccccc1`: -0.38.
The result for `COC(=O)[C@H](C)NC(=O)CCC1CC(OC(=O)NCc2ccc3c(c2)OCO3)CC2(CCCC(COC(=O)NCC(c3ccccc3)c3ccccc3)O2)O1` (stereo partly specified) reads -0.33; that for `O=c1n(-c2ccccc2)c(=O)n2n1CC[C@@H]1C(=NOCc3ccccc3)[C@H]3O[C@H]3[C@@H](O)[C@@H]12`, -0.31.
`COC(=O)[C@H]1[C@@H](O)[C@@]2(O)c3ccccc3O[C@@]2(c2ccccc2)[C@@H]1c1ccccc1`: the composite z-score was -0.12.
Regarding `COC(=O)CC=C[C@@H](C)[C@@H](C=NOC(C)CN1CCCc2nc(C)c(C)cc21)OC` (stereo partly specified), the composite z-score was -0.0071.
Next, `COC(=O)[C@H](C)NC(=O)CCC1CC(OC(=O)NCCc2ccc(F)cc2)CC2(CCCC(COC(=O)NCc3cccc(C(F)(F)F)c3)O2)O1` (stereo partly specified): -0.528; `Cc1ccc(S(=O)(=O)N[C@H]2COC(=O)CC=C[C@H](C)[C@@H](NS(=O)(=O)c3ccc(C)cc3)COC(=O)CC=C[C@@H]2C)cc1`: -0.217.
Next, `CON=C1[C@H]2CCn3c(=O)n(-c4ccccc4)c(=O)n3[C@H]2[C@H](O)[C@@H]2O[C@H]12`: -0.198; `C#CCCCON=C1C[C@@H](O)[C@@H](O)[C@@H]2[C@@H]3C(=O)N(C(C)(C)C)C(=O)[C@@H]3CC[C@@H]12`: 1.19; `CO[C@H]1COC(=O)CC=C[C@@H](C)[C@H](NS(=O)(=O)c2ccc(C)cc2)COC(=O)CCC[C@@H]1C`: -0.233.
The molecule `COc1ccc(COC(=O)NN=C2C[C@@H](O)[C@@H](O)[C@@H]3[C@@H]4C(=O)N(c5ccc(F)cc5F)C(=O)[C@@H]4CC[C@H]23)cc1` registered a composite z-score of 0.939.
Next, `COc1ccc(O[C@H]2C=C[C@@H](c3ccccc3)O[C@@H]2COC(=O)CCC(C)=NOC[C@@H](O)[C@H]2O[C@@H]3OC(C)(C)O[C@@H]3[C@H]2O)cc1`: -0.206; `CO[C@H]1COC(=O)CC=C[C@H](C)[C@@H](OC)COC(=O)[C@H](C)COC(=O)CC=C[C@@H]1C`: -0.822.
Next, `CCOC(=O)C1=NO[C@]2(C=C(Br)C3(OCCCO3)[C@H]3O[C@H]32)C1`: -0.32.
The result for `Cc1cc2c(nc1C)CCCCN2CC(C)ON=C1[C@H]2CCn3c(=O)n(-c4ccccc4)c(=O)n3[C@H]2[C@H](O)[C@@H]2O[C@H]12` (stereo partly specified) reads 0.213; that for `COc1ccc(O[C@H]2C=C[C@@H](c3ccccc3)O[C@@H]2COC(=O)CCC(C)=NO[C@@H]2O[C@H](COC(C)=O)[C@@H](OC(C)=O)[C@H](OC(C)=O)[C@H]2OC(C)=O)cc1`, -0.397.
`Cc1cc2c(c(=O)o1)[C@@H](O)[C@H]1O[C@H]1C2=O` registered a composite z-score of -0.145.
Next, `CCOC(=O)CCN1C(=O)[C@H]2[C@H]3[C@H](O)[C@H](O)CC(=NNC(=O)OCc4ccccc4)[C@@H]3CC[C@H]2C1=O`: -0.111; `O=C1[C@H]2[C@H]3[C@H](O)[C@H](O)CC(=NOC[C@@H](O)COCc4ccco4)[C@@H]3CC[C@H]2C(=O)N1C[C@@H]1CCCO1`: -0.549; `CC(C)CON=C1C[C@@H](O)[C@@H](O)[C@@H]2[C@@H]3C(=O)N(C[C@@H]4CCCO4)C(=O)[C@@H]3CC[C@@H]12`: 0.52.
`CON=Cc1ccc(C(=O)N2[C@H](c3ccc(C)cc3)[C@@H](C)CC[C@H]2C(=O)OC)cc1` came in with a composite z-score of -0.254.
The result for `C[C@@H](c1ccccc1)N1C(=O)[C@H]2[C@H]3[C@H](O)[C@H](O)CC(=O)[C@H]3CC[C@H]2C1=O` reads -0.338.
The result for `CC(C)CON=C1C[C@@H](O)[C@@H](O)[C@@H]2[C@@H]3C(=O)N(Cc4ccc5c(c4)OCO5)C(=O)[C@@H]3CC[C@H]12` reads -0.222.
The result for `CCN1C(=O)[C@H]2[C@H]3[C@H](O)[C@H](O)CC(=NOCC(C)C)[C@@H]3CC[C@H]2C1=O` reads -0.0898; that for `CC(C)=NO[C@H](C)c1cn([C@H](CO)Cc2ccccc2)nn1`, -0.309.
The molecule `CCCNC(=O)OC[C@H]1O[C@H](c2ccccc2)C=C[C@@H]1Oc1ccc(OC)cc1` had a composite z-score of -0.377.
The result for `C[C@@H]1CC[C@H]2C(=O)O[C@@H](Cc3ccccc3)CN2[C@H]1c1ccc(Br)cc1` reads 0.14; that for `COc1ccc(O[C@H]2C=C[C@@H](c3ccccc3)O[C@@H]2CON=C(C)CCC(=O)OC[C@H]2O[C@H](c3ccccc3)C=C[C@@H]2Oc2ccc(OC)cc2)cc1`, -0.252; that for `O=C1[C@H]2[C@H]3[C@H](O)[C@H](O)CC(=NOCc4ccccc4)[C@@H]3CC[C@H]2C(=O)N1Cc1ccc2c(c1)OCO2`, -0.225.
Next, `COC(=O)CC=C[C@@H](C)[C@@H](C=NO[C@@H]1O[C@H](COC(C)=O)[C@@H](OC(C)=O)[C@H](OC(C)=O)[C@H]1OC(C)=O)OC`: -0.194; `COc1cccc([C@H]2Oc3ccc(OC)cc3C(=NOC[C@@H](O)[C@H]3O[C@@H]4OC(C)(C)O[C@@H]4[C@H]3O)[C@@H]2O)c1`: -0.389; `O=C1C[C@@H](O)[C@@H](O)[C@@H]2[C@@H]3C(=O)N(Cc4ccccc4)C(=O)[C@@H]3CC[C@@H]12`: -0.222.
Molecule `CO[C@H]1COC(=O)CC=C[C@@H](C)[C@H](OC)COC(=O)CCC[C@@H]1C` came in with a composite z-score of -0.175.
The result for `CCN1C(=O)[C@H]2[C@H]3[C@H](O)[C@H](O)CC(=NNC(=O)OCc4ccc(OC)cc4)[C@@H]3CC[C@H]2C1=O` reads 1.08.

For the origin of these results see PubChem BioAssay.
